Measurements published in the supplement of paper PMC4466140.

Key:
Assay in all cases: SPOT peptide array binding signal intensity (averaged, normalized) (arbitrary units (background-subtracted, floor 0; scale differs between SH3 domains)); higher = stronger binding of the SH3 domain to the peptide
[1] = target: AgAbp1
Summary of the method: (§1)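 GST-fused SH3 domains from four yeast species were expressed in E. coli BL21(DE3), purified on glutathione Sepharose and incubated at 10 μg/ml overnight at 4°C in TBS-based blocking buffer on cellulose membranes carrying synthetic 15-mer peptides, with cysteines replaced by serines. Bound protein was detected with anti-GST antibody, an HRP anti-mouse secondary and luminol, then imaged and quantified with Genespotter. Binding signal is the normalized, background-subtracted spot intensity averaged over replicates, in arbitrary units that differ between domains.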

[2] = target: AgBbc1
Summary of the method: as §1

[3] = target: AgBem1-D1
Summary of the method: as §1

[4] = target: AgBzz1-D1
Summary of the method: as §1

[5] = target: AgBzz1-D2
Summary of the method: as §1

[6] = target: AgCyk3
Summary of the method: as §1

[7] = target: AgFus1
Summary of the method: as §1

[8] = target: AgHof1
Summary of the method: as §1

[9] = target: AgHse1
Summary of the method: as §1

[10] = target: AgLsb1
Summary of the method: as §1

[11] = target: AgLsb4
Summary of the method: as §1

[12] = target: AgMyo5
Summary of the method: as §1

[13] = target: AgNbp2
Summary of the method: as §1

[14] = target: AgRvs167
Summary of the method: as §1

[15] = target: AgSho1
Summary of the method: as §1

[16] = target: AgSla1-D1-D2
Summary of the method: as §1

[17] = target: AgSla1-D3
Summary of the method: as §1

[18] = target: CaAbp1-D1
Summary of the method: as §1

[19] = target: CaAbp1-D2
Summary of the method: as §1

[20] = target: CaBbc1
Summary of the method: as §1

[21] = target: CaBem1-D1
Summary of the method: as §1

[22] = target: CaBzz1-D1
Summary of the method: as §1

[23] = target: CaBzz1-D2
Summary of the method: as §1

[24] = target: CaCyk3
Summary of the method: as §1

[25] = target: CaFus1
Summary of the method: as §1

[26] = target: CaHof1
Summary of the method: as §1

[27] = target: CaHse1
Summary of the method: as §1

[28] = target: CaLsb1
Summary of the method: as §1

[29] = target: CaLsb4
Summary of the method: as §1

[30] = target: CaMyo5
Summary of the method: as §1

[31] = target: CaNbp2
Summary of the method: as §1

[32] = target: CaRvs167
Summary of the method: as §1

[33] = target: CaRvs167-3
Summary of the method: as §1

[34] = target: CaSho1
Summary of the method: as §1

[35] = target: CaSla1-D1-D2
Summary of the method: as §1

[36] = target: CaSla1-D3
Summary of the method: as §1

[37] = target: ScAbp1
Summary of the method: as §1

[38] = target: ScBbc1
Summary of the method: as §1

[39] = target: ScBem1-D1
Summary of the method: as §1

[40] = target: ScBzz1-D1
Summary of the method: as §1

[41] = target: ScBzz1-D2
Summary of the method: as §1

[42] = target: ScCyk3
Summary of the method: as §1

[43] = target: ScFus1
Summary of the method: as §1

[44] = target: ScHof1
Summary of the method: as §1

[45] = target: ScHse1
Summary of the method: as §1

[46] = target: ScLsb1
Summary of the method: as §1

[47] = target: ScLsb2
Summary of the method: as §1

[48] = target: ScLsb3
Summary of the method: as §1

[49] = target: ScLsb4
Summary of the method: as §1

[50] = target: ScMyo3
Summary of the method: as §1

[51] = target: ScMyo5
Summary of the method: as §1

[52] = target: ScNbp2
Summary of the method: as §1

[53] = target: ScPex13
Summary of the method: as §1

[54] = target: ScRvs167
Summary of the method: as §1

[55] = target: ScSho1
Summary of the method: as §1

[56] = target: ScSla1-D1-D2
Summary of the method: as §1

[57] = target: ScSla1-D3
Summary of the method: as §1

[58] = target: SpAbp1-D1
Summary of the method: as §1

[59] = target: SpBbc1
Summary of the method: as §1

[60] = target: SpBzz1-D1
Summary of the method: as §1

[61] = target: SpBzz1-D2
Summary of the method: as §1

[62] = target: SpCyk3
Summary of the method: as §1

[63] = target: SpHof1
Summary of the method: as §1

[64] = target: SpHof1-2
Summary of the method: as §1

[65] = target: SpHof1-3
Summary of the method: as §1

[66] = target: SpHse1
Summary of the method: as §1

[67] = target: SpLsb1
Summary of the method: as §1

[68] = target: SpLsb4
Summary of the method: as §1

[69] = target: SpMyo1
Summary of the method: as §1

[70] = target: SpNbp2
Summary of the method: as §1

[71] = target: SpPex13
Summary of the method: as §1

[72] = target: SpRvs167
Summary of the method: as §1

[73] = target: SpSla1-D1-D2
Summary of the method: as §1

[74] = target: SpSla1-D3
Summary of the method: as §1

Question: Which results are given for VQQDSLPKLPFRSWG?
Answer: SPOT peptide array binding signal intensity [1]: 9.5; SPOT peptide array binding signal intensity [2]: 38.2; SPOT peptide array binding signal intensity [3]: 3.5; SPOT peptide array binding signal intensity [4]: 68.5; SPOT peptide array binding signal intensity [5]: 5.5; SPOT peptide array binding signal intensity [6]: 29; SPOT peptide array binding signal intensity [7]: ≤ 0; SPOT peptide array binding signal intensity [8]: 368; SPOT peptide array binding signal intensity [9]: 1; SPOT peptide array binding signal intensity [10]: 295; SPOT peptide array binding signal intensity [11]: 3220; SPOT peptide array binding signal intensity [12]: ≤ 0; SPOT peptide array binding signal intensity [13]: ≤ 0; SPOT peptide array binding signal intensity [14]: 83.3; SPOT peptide array binding signal intensity [15]: 20; SPOT peptide array binding signal intensity [16]: ≤ 0; SPOT peptide array binding signal intensity [17]: ≤ 0; SPOT peptide array binding signal intensity [18]: 16; SPOT peptide array binding signal intensity [19]: 13; SPOT peptide array binding signal intensity [20]: 220; SPOT peptide array binding signal intensity [21]: ≤ 0; SPOT peptide array binding signal intensity [22]: 53; SPOT peptide array binding signal intensity [23]: 27.5; SPOT peptide array binding signal intensity [24]: 8; SPOT peptide array binding signal intensity [25]: 24; SPOT peptide array binding signal intensity [26]: 4; SPOT peptide array binding signal intensity [27]: 9.25; SPOT peptide array binding signal intensity [28]: ≤ 0; SPOT peptide array binding signal intensity [29]: 6890; SPOT peptide array binding signal intensity [30]: 0.5; SPOT peptide array binding signal intensity [31]: 14.5; SPOT peptide array binding signal intensity [32]: 1260; SPOT peptide array binding signal intensity [33]: 8.5; SPOT peptide array binding signal intensity [34]: 27; SPOT peptide array binding signal intensity [35]: 14; SPOT peptide array binding signal intensity [36]: 1.5; SPOT peptide array binding signal intensity [37]: 6.5; SPOT peptide array binding signal intensity [38]: 3.75; SPOT peptide array binding signal intensity [39]: 0.5; SPOT peptide array binding signal intensity [40]: ≤ 0; SPOT peptide array binding signal intensity [41]: 8; SPOT peptide array binding signal intensity [42]: 2; SPOT peptide array binding signal intensity [43]: ≤ 0; SPOT peptide array binding signal intensity [44]: 178; SPOT peptide array binding signal intensity [45]: 25; SPOT peptide array binding signal intensity [46]: 85.5; SPOT peptide array binding signal intensity [47]: 38.5; SPOT peptide array binding signal intensity [48]: 5130; SPOT peptide array binding signal intensity [49]: 3050; SPOT peptide array binding signal intensity [50]: ≤ 0; SPOT peptide array binding signal intensity [51]: ≤ 0; SPOT peptide array binding signal intensity [52]: ≤ 0; SPOT peptide array binding signal intensity [53]: 2500; SPOT peptide array binding signal intensity [54]: 2720; SPOT peptide array binding signal intensity [55]: 300; SPOT peptide array binding signal intensity [56]: 3.5; SPOT peptide array binding signal intensity [57]: ≤ 0; SPOT peptide array binding signal intensity [58]: 25; SPOT peptide array binding signal intensity [59]: 5.25; SPOT peptide array binding signal intensity [60]: 275; SPOT peptide array binding signal intensity [61]: 1; SPOT peptide array binding signal intensity [62]: 15.5; SPOT peptide array binding signal intensity [63]: 11.2; SPOT peptide array binding signal intensity [64]: 258; SPOT peptide array binding signal intensity [65]: 865; SPOT peptide array binding signal intensity [66]: 77.5; SPOT peptide array binding signal intensity [67]: 3.5; SPOT peptide array binding signal intensity [68]: 6040; SPOT peptide array binding signal intensity [69]: ≤ 0; SPOT peptide array binding signal intensity [70]: 1; SPOT peptide array binding signal intensity [71]: 5; SPOT peptide array binding signal intensity [72]: 2610; SPOT peptide array binding signal intensity [73]: 3.5; SPOT peptide array binding signal intensity [74]: ≤ 0
